Here are results for 29 molecules from PubChem BioAssay (Tox21).

Inconclusive results are not listed. A number with no mark means an inactive call. Activity calls are given as the source filed them. Unless noted, the call rests on the fitted dose curve; in most records, active means well fitted curve in the direction sought with a large enough effect in the repeat runs; inconclusive means weak or mixed curves; inactive means no such curve, though single readings can be large; an effect the other way counts as inactive or inconclusive.

A short description of test [1]: qHTS assay to identify aromatase inhibitors - cell viability counter screen (AID 743084;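 further: cells stimulated with testosterone during compound exposure; nearly all actives have a fitted effect of over 55% in size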). (In qHTS, concentration-response curves come from the screen itself.)
Test [2] deals with Aryl hydrocarbon receptor (Homo sapiens) (UniProt P35869). In words: qHTS assay to identify small molecule that activate the aryl hydrocarbon receptor (AhR) signaling pathway (AID 743085).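 Further: HG2L7.5c1 human HepG2 liver cells with stably integrated DRE-driven firefly reporter; series mostly up to about 70 µM; nearly all actives have a fitted effect of over 15% in size.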 An outline of the steps: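 Measured in HG2L7.5c1 cells: CellTiter-Fluor signal (30 min incubation, 37C) for viability, then luciferase luminescence (30 min, room temperature). Compound contact time was 24 h at 37C, following a 5 h pre-incubation.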
Chain of Aryl hydrocarbon receptor (Homo sapiens) (P35869 whole entry, looked up): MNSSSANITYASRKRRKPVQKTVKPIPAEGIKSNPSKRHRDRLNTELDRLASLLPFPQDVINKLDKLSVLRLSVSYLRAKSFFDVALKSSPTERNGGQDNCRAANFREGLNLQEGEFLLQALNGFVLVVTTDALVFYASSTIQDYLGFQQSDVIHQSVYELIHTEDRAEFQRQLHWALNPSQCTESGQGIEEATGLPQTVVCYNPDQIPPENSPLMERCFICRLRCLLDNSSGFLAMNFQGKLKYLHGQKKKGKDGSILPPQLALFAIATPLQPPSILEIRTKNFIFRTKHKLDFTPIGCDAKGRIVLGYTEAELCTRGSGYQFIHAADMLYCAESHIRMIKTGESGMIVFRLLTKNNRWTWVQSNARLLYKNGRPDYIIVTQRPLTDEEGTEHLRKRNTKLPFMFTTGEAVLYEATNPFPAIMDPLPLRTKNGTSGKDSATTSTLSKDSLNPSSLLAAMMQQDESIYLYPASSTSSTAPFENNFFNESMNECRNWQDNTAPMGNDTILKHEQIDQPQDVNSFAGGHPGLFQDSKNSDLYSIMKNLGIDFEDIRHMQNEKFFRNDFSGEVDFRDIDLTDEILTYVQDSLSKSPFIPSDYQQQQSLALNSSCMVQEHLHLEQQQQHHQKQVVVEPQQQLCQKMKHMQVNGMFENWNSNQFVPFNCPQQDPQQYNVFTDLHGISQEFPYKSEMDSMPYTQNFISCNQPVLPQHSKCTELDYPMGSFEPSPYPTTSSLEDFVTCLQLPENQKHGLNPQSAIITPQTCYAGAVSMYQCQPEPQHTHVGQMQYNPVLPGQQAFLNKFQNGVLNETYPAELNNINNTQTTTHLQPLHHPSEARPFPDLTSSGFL

The nature of test [3]: qHTS assay to identify small molecule that activate the aryl hydrocarbon receptor (AhR) signaling pathway - cell viability counter screen (AID 743086).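 Further: HepG2 liver cells carrying the AhR DRE luciferase reporter; series mostly up to about 70 µM; nearly all actives have a fitted effect of over 45% in size.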 In outline:
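Cytotoxicity counter screen: CellTiter-Fluor signal (30 min, 37 C) in 4000 HepG2 cells/well carrying the DRE-luciferase reporter, following 24 h compound exposure at 37 C.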

Test [4] has as its target Peroxisome proliferator-activated receptor gamma (Homo sapiens) (UniProt P37231). Nature of the test: qHTS assay to identify small molecule agonists of the peroxisome proliferator-activated receptor gamma (PPARg) signaling pathway (AID 743094; active means well fitted activation curve with a large enough effect in the signal ratio in the repeat runs, not every such curve was filed as active; the % refers to the signal ratio; further: potency means the concentration at half of the fitted maximal effect). In outline: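 Fluorescence-based beta-lactamase readout in HEK293H PPARg UAS-bla cells after 17 h compound exposure (37C) and 1 h B/G FRET substrate incubation at room temperature.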

The target is the same in test [5]. In words: qHTS assay to identify small molecule antagonists of the peroxisome proliferator-activated receptor gamma (PPARg) signaling pathway (AID 743191; calls by dose curve; further: series mostly up to about 63 µM; nearly all actives have a fitted effect of over 30% in size). In outline:
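Beta-lactamase reporter under UAS control in HEK293H PPARg-bla cells; compound treatment 17 h at 37C. Read-out: fluorescence intensity after 1 h room-temperature incubation with LiveBLAzer B/G FRET substrate.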

Test [6] can be described thus: qHTS assay to identify small molecule antagonists of the peroxisome proliferator-activated receptor gamma (PPARg) signaling pathway - cell viability counter screen (AID 743194). Further: nearly all actives have a fitted effect of over 55% in size. In outline: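 Viability was measured as CellTiter-Glo luminescence in GeneBLAzer PPARg UAS-bla HEK293H cells. These cells had been exposed 17 h at 37 C to compounds together with rosiglitazone at 50 nM final, with the beta-lactamase readout taken in the same wells.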

The nature of test [7]: qHTS assay for small molecule agonists of the antioxidant response element (ARE) signaling pathway - cell viability counter screen (AID 743203; calls by dose curve; further: nearly all actives have a fitted effect of over 55% in size). In outline: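 Parallel cytotoxicity read-out for the ARE-bla screen: HepG2 reporter cells, 16 hrs with compounds, then CellTiter-Glo luminescence.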
Test [8] in a line: qHTS assay for small molecule activators of the heat shock response signaling pathway - cell viability counter screen (AID 743209). Further: nearly all actives have a fitted effect of over 50% in size. An outline of the steps: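 To flag cytotoxic compounds, HSE-bla HeLa cells plated at 1500 cells/well were dosed for 5 h at 37 C, followed by the reporter FRET read and then CellTiter-Glo, with luminescence recorded 30 min after reagent addition.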

Test [9] in a line: qHTS assay for small molecule activators of the heat shock response signaling pathway (AID 743210; active means well fitted activation curve with a large enough effect in the signal ratio in the repeat runs, with a control signal flat, not every such curve was filed as active; the % refers to the signal ratio;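 further: HeLa cells with beta-lactamase reporter driven by heat shock elements; series mostly up to about 63 µM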). In outline:
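Fluorescence from a cleaved B/G FRET substrate (2.5 h, room temp) reports HSE-driven beta-lactamase in HeLa cells treated 5 h at 37 C with DMSO-dissolved compounds.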

Test [10] in a line: qHTS assay for small molecule agonists of the antioxidant response element (ARE) signaling pathway (AID 743202; active means well fitted activation curve with a large enough effect in the signal ratio in the repeat runs, not every such curve was filed as active; the % refers to the signal ratio). In outline:
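Beta-lactamase reporter activity, read as fluorescence intensity, reflects ARE/Nrf2 pathway induction in HepG2 cells after 16 h compound exposure at 37 C; substrate loading was 2 h at room temperature.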
On the % scale 0 is the no-effect control and ±100 the full control effect.

Chain of Peroxisome proliferator-activated receptor gamma (Homo sapiens) (P37231 whole entry, looked up): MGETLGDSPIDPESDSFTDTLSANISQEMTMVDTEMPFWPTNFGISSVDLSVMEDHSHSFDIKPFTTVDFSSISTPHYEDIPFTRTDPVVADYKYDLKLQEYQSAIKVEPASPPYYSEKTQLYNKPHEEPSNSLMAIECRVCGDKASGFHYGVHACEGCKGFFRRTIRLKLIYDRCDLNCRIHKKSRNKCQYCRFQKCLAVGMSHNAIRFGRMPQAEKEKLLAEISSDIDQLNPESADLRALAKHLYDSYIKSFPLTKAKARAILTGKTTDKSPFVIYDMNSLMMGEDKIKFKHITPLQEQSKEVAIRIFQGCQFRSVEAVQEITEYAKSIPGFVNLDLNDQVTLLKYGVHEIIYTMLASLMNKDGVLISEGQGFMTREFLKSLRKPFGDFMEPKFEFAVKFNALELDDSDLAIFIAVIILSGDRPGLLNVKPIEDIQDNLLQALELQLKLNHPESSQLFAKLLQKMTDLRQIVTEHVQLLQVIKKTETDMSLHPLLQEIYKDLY

Turning to `C=CCCCC`, the Potency entry in test [1], in [2], in [3], in test [4] and in test [8] was “inactive” each time. The molecule was called inactive in test [5], in [6], in test [7] and in test [9].
`CC1(C)O[C@H]2CC(=O)OC[C@]23[C@H]2CC[C@@]4(C)[C@H](c5ccoc5)OC(=O)[C@H]5O[C@]54[C@]2(C)C(=O)C[C@@H]13`: the Potency result in test [1], in [2], in test [3], in test [4], in [10] and in [8] was “inactive” throughout. Also, the result in test [6], in test [7] and in test [9] was inactive.
Turning to `CCO`, the Potency entry in test [1], in test [2], in [3], in test [4], in [10] and in test [8] was “inactive” in each case. Moreover, the outcome in test [5], in [7] and in [9] was inactive.
With `CCCCOC(=O)[C@H](C)O`, the Potency result in [1], in test [2], in test [3], in [4] and in [8] was “inactive” throughout. Besides, the outcome in [5], in test [6], in test [7] and in test [9] was inactive.
Consider `N#CCC(=O)NN`, for which the Potency result in [1], in test [2], in test [3], in [4] and in test [8] was “inactive” each time. Moreover, the result in test [5], in test [6] and in test [7] was inactive.
In the case of `O=C(Cn1ccnc1[N+](=O)[O-])NCc1ccccc1`, the Potency result in test [1], in test [2], in [3], in test [4], in [10] and in test [8] was “inactive” throughout. The molecule was classed as inactive in test [5], in test [6], in test [7] and in test [9].
For the molecule `COC(=O)c1ccccc1C(=O)O`, the Potency entry in test [1], in [2], in [3], in test [4], in test [10] and in test [8] was “inactive” in each case. The call in test [6], in test [7] and in test [9] was inactive.
Turning to `CC1(C)CC(OC(=O)CCCCCCCCC(=O)OC2CC(C)(C)NC(C)(C)C2)CC(C)(C)N1`, the Potency result in [1], in test [2], in test [3], in test [4] and in [8] was “inactive” throughout. For the same molecule, the molecule was called inactive in test [5], in test [6], in test [7] and in test [9].
As for `C=CCOC(=O)CCCCCC`, the Potency result in test [1], in [2], in [3], in test [4], in test [10] and in test [8] was “inactive” throughout. Besides, the result in [6] and in [7] was inactive.
Take `N#Cc1cscn1`: the Potency result in [1], in test [2], in [3], in test [10] and in test [8] was “inactive” each time. The Potency in test [4] was 54.9 µM (active). Besides, the molecule was called inactive in test [5], in test [6], in [7] and in [9].
`C#CCN[C@@H]1CCc2ccccc21`: the Potency entry in test [1], in test [2], in [3], in test [4] and in test [10] was “inactive” in each case. Also, the result in test [5], in test [6], in test [7] and in [9] was inactive.
As for `Cc1ccc(C)c([N+](=O)[O-])c1`, the Potency result in [1], in test [2], in test [3], in [4] and in test [8] was “inactive” each time. The molecule was classed as inactive in test [5], in test [6], in test [7] and in test [9].
Regarding `COc1ccc(CCO)cc1`, the Potency entry in [1], in test [2], in [3], in [4], in test [10] and in test [8] was “inactive” throughout. For the same molecule, the outcome in [7] and in [9] was inactive.
Regarding `CC(=O)OCC(=O)Nc1cc(C#N)cc(NC(=O)COC(C)=O)c1Cl`, the Potency result in test [1], in test [2], in [3], in test [4], in test [10] and in [8] was “inactive” throughout. The molecule was classed as inactive in test [6], in test [7] and in [9].
For the molecule `CCCCCC(C)O` (centres undefined), the Potency entry in test [1], in [2], in test [3], in [4], in test [10] and in test [8] was “inactive” in each case. In addition, the molecule was called inactive in test [5], in [6] and in test [9].
For `CCCCCCCCCOC(=O)CCCCC(=O)OCCCCCCC`, the Potency result in [1], in [2], in test [3], in test [4] and in test [8] was “inactive” each time. Also, the molecule was classed as inactive in test [6] and in [7].
`OCC1CCC(CO)CC1` (centres undefined): the Potency result in [1], in [2], in test [3], in test [4], in test [10] and in test [8] was “inactive” each time. The molecule was called inactive in test [6], in [7] and in test [9].
`CCCCOC(=O)C(C)O` (centres undefined): the Potency result in test [1], in test [2], in [3], in test [4], in test [10] and in test [8] was “inactive” throughout. For the same molecule, the molecule was called inactive in test [5] and in test [7].
For `N[C@@H](Cc1ccc(O)cc1)C(=O)O`, the Potency entry in test [1], in test [2], in test [3] and in test [4] was “inactive” in each case. Also, the activity change, negative = cytotoxicity is 3.31% [at 13.2 µM] in [6] and -1.43% [at 13.2 µM] in test [8]. Moreover, the activation in test [10] is -7.61% [at 8.36 µM]; in [9] it was 0.612% [at 13.2 µM]. For the same molecule, the viability change, negative = cytotoxic in test [7] is 19.5% [at 8.36 µM].
On to `CCCCCCCCCCOC(C)=O`, for which the Potency result in test [1], in test [2], in [3], in [4] and in test [8] was “inactive” in each case. Besides, the call in [5], in test [6], in test [7] and in test [9] was inactive.
Regarding `Cc1ccc(C(=O)O)cc1[N+](=O)[O-]`, the Potency entry in [1], in [2], in [3], in test [4], in test [10] and in test [8] was “inactive” each time. Moreover, the molecule was classed as inactive in test [6], in test [7] and in test [9].
Take `CC(C)COC(=O)c1ccccc1`: the Potency entry in test [1], in test [2], in [3], in test [4] and in test [8] was “inactive” each time. Moreover, the molecule was classed as inactive in test [6].
`OC1OCCOC1O` (centres undefined): the Potency entry in test [1], in [2], in test [3], in test [10] and in [8] was “inactive” throughout. Besides, the result in test [6] and in test [7] was inactive.
For `O=[N+]([O-])c1c(Cl)cc(Cl)cc1Cl`, the Potency result in [1], in [2], in [3], in [10] and in test [8] was “inactive” throughout. Also, the call in test [6] and in test [7] was inactive.
As to `O=C(O)CNC(=O)CNC(=O)CNC(=O)CSC(=O)c1ccccc1`, the Potency entry in test [1], in [2], in [3], in test [10] and in test [8] was “inactive” each time. Also, the outcome in test [5], in test [6], in test [7] and in test [9] was inactive.
For `CCC[C@@H]1C[C@@H](C(=O)N[C@@H]([C@H]2O[C@H](SC)[C@H](O)[C@@H](O)[C@H]2O)[C@@H](C)O)N(C)C1`, the Potency entry in test [1], in [2], in [3], in [10] and in test [8] was “inactive” throughout. The call in test [6] and in test [7] was inactive.
Regarding `CC1(C)Oc2ccc(C#N)cc2[C@@H](N2CCCC2=O)[C@@H]1O`, the Potency entry in [1], in test [2], in [3], in [10] and in [8] was “inactive” throughout. For the same molecule, the call in test [5], in [6], in test [7] and in test [9] was inactive.
Regarding `O/N=C/C=N/O`, the Potency entry in test [1], in [2], in test [4], in test [10] and in [8] was “inactive” throughout. Further, the molecule was classed as inactive in test [5], in test [6] and in [7].
`C=C(C)[C@@H]1CC=C(C)CC1`: the Potency result in test [1], in [2], in [3] and in [8] was “inactive” throughout. Besides, the molecule was called inactive in test [7] and in [9].
